From PubChem BioAssay AID1850 (Southern Research Specialized Biocontainment Screening …, 2009) come the findings set out here.

In all, about 310,000 compounds went through this assay and about 1,000 (0.32%) were called active. How the calls were made is not given here. The list is a sample of the results. Potency and affinity values are given separately.

This experiment in a line: Inhibition of PhoP regulon, Salmonella typhi GFP reporter cells, confirmation, 4 h (AID 1850).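 Further: 0% = induced wells with vehicle and 100% = uninduced wells.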 Conditions: Salmonella Typhi PhoP-promoter GFP reporter, fluorescence, at 50 µM, active compounds read high.
Usually inhibition stands for the drop in the measured response relative to a control, in per cent. Consider `Cc1noc(C)c1C(=O)NCCC1=CCCCC1`, for which the inhibition is 1.2% (inactive).

For the compound `Cn1nnnc1SCCNC(=O)C1CCC(=O)N(Cc2ccc(Cl)cc2)C1` (stereo not drawn), the inhibition is -10.8% (inactive).

Take `COc1ccc(NC(=O)C2CC(c3ccc(Cl)cc3)=NO2)cc1` (stereo not drawn): the inhibition is 7.66% (inactive).

`COc1ccc(OCC(O)CNC(C)c2ccccc2)cc1` (stereo not drawn): the inhibition was 1.46% (inactive). Regarding `Cc1ccc(OCC(O)CNC(C)c2ccccc2)cc1C` (stereo not drawn), the inhibition is -6.36% (inactive).

With `COc1cccc(OCC(O)CNC(C)c2ccccc2)c1` (stereo not drawn), the inhibition was 6.91% (inactive). In the case of `CC(NCC(O)COCc1ccc(Cl)cc1)c1ccccc1` (stereo not drawn), the inhibition was -6.47% (inactive). Then `CC(C)c1ccc(OCC(O)CNC(C)c2ccccc2)cc1` (stereo not drawn), with 1.07% (inactive). In the case of `NCC(O)COCCC12CC3CC(CC(C3)C1)C2` (stereo not drawn), the inhibition is -0.98% (inactive). Then `O=C(CCC1CCCN(C(=O)c2cccc(F)c2)C1)N1CCN(c2ccccn2)CC1` (stereo not drawn), with -7.6% (inactive); and `O=C(CCNS(=O)(=O)c1ccccc1)OCC(=O)c1ccc(Br)cc1`, with -3.69% (inactive). As for `COc1ccc(C2N(c3ccccc3)CCN2c2ccccc2)cc1O`, the inhibition is -8.63% (inactive). On to `COc1ccccc1Cn1c(CCCO)nc2ccccc21`, for which the inhibition is 1.55% (inactive). Consider `Oc1ccc(Cl)cc1CNCc1ccc(Cl)cc1`, for which the inhibition was 12.4% (inactive).

For `Oc1ccc(Cl)cc1CNn1cnnc1`, the inhibition was 9.93% (inactive). On to `CCOc1ccc(S(=O)(=O)NC(C)C(=O)NCc2ccccn2)cc1` (stereo not drawn), for which the inhibition was -3.4% (inactive). Regarding `COc1ccc(/C=C/C2=CCN(C)CC2)cc1`, the inhibition is 17.2% (inactive).

Consider `OC(CN1CC=C(/C=C/c2ccc(Br)cc2)CC1)c1ccccc1` (stereo not drawn), for which the inhibition is -9.93% (inactive). Then `CCOc1ccc(S(=O)(=O)N2CCN(C(=O)c3ccncc3)CC2)cc1`, with -2.75% (inactive); and `CC1CN(C(=O)CCC(=O)NCc2ccccc2)c2ccccc2S1` (stereo not drawn), with 6.38% (inactive). Regarding `OC(CNCC1CCCO1)Cn1c2ccc(Br)cc2c2cc(Br)ccc21` (stereo not drawn), the inhibition is -0.49% (inactive). With `OC(CNCC1CCCO1)Cn1c2ccccc2c2ccccc21` (stereo not drawn), the inhibition was 14.3% (inactive). Consider `NC(=O)Cn1c(=O)n(CC(=O)N2CCCCC2)c(=O)c2sccc21`, for which the inhibition is 2.84% (inactive). For `Cc1[nH]c2ccc(OC(F)(F)F)cc2c1CCNCc1cccc([N+](=O)[O-])c1`, the inhibition was 6.4% (inactive). Regarding `COc1ccc(CNCCc2c(C)[nH]c3ccc(OC(F)(F)F)cc23)c(OC)c1`, the inhibition is -3.23% (inactive). As to `COc1ccc2[nH]c(C)c(CCNC(=S)Nc3ccccc3OC)c2c1`, the inhibition was -5.5% (inactive). For the compound `COc1ccc2[nH]c(C)c(CCNCc3cc(OC)c(OC)c(OC)c3)c2c1`, the inhibition was 7.48% (inactive). For the compound `O=C(CN1CCC(C(O)(c2ccccc2)c2ccccc2)CC1)Nc1cc(Cl)ccc1Cl`, the inhibition was -20% (inactive).
